Most compounds without a hit are left out; they make up all but 10% or so of the library.
Pf growth 48h: P. falciparum growth inhibition at 48 hours (one generation). AID 504832. Potency, µM (top dose mostly 28.7 µM), actives largely listed as inhibitors. P. falciparum luciferase growth in erythrocytes, 48 h. 310,000 tested, 5.9% active; active = well fitted inhibition curve with a large enough effect; inconclusive = small, poorly fitted or top-dose-only effect, or another doubt; inactive = no such curve, though single readings can be large or run the other way
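Firefly luciferase activity from engineered P. falciparum reports growth; inhibitors lower the luminescent signal. Cultures contained 2% hematocrit erythrocytes at 0.1% final parasitemia.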
Pf growth 96h: inhibits malaria parasite growth, 96 h | 320,000 tested, 6.9% active | P. falciparum luciferase reporter growth, 96 h | Potency, µM (highest dose often 28.7 µM), actives largely listed as inhibitors; active = well fitted inhibition curve with a large enough effect; inconclusive = small, poorly fitted or top-dose-only effect, or another doubt; inactive = no such curve, though single readings can be large or run the other way
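Two parasite generations (96 h, 37 C, 5% CO2) of compound exposure in infected erythrocytes (0.05% parasitemia, 2% hematocrit). Luciferase-reporter P. falciparum; decreased luminescence indicates inhibited growth, aimed at apicoplast-acting delayed death.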
NS1 inh: inhibitors of influenza NS1 protein function. Potency, µM (highest dose often 46.1 µM). 270,000 tested, 0.4% active. AID 2326; note: actives are rising curves; nearly all actives have a fitted effect of over 50% in size
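In this qHTS, NS1 from influenza A is expressed in budding yeast, where it slows growth. Cells are switched from glucose to 2% galactose medium (pH 6.0, -URA), treated with compound, and growth recovery is read at OD600.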
SARS PLpro yeast-1: inhibitors of SARS-CoV papain-like protease in yeast; S. cerevisiae expressing SARS-CoV PLpro, growth rescue; Potency, µM (top dose mostly 32.9 µM), usual class: activators; 330,000 tested, 0.19% active; note: nearly all actives have a fitted effect of over 55% in size
NS1 inh valid: influenza NS1 function inhibition validation. 1,400 tested, under 10 active. AID 492980. influenza NS1 function cell assay, 15-point titration. shares compounds with NS1 inh. activity change, negative = inhibition, % at 32.9 µM
PR8 titer: influenza NS1 inhibitors: inhibition of influenza A/PR/8/34 replication; shares compounds with NS1 inh; MDCK infected influenza A/PR/8/34, virus titer TCID50; hits give low values; virus titer (log TCID50), log10 TCID50 at 5 µM; 95 tested, 30% active; call rule not given here
SARS PLpro yeast-2: Rescues yeast growth by inhibiting SARS-CoV PLpro; shares compounds with SARS PLpro yeast-1; yeast expressing SARS-CoV PLpro, growth phenotype rescue; calls only; 1,000 tested, 19% active; call rule not given here
Large screens that a line does not name were inactive (follow-up assays come after a bar, where shown). Unless noted, calls come from the whole dose curve.

CCC(=O)Nc1ccc(Cl)c(NC(=S)NC(=O)c2cc3ccccc3o2)c1	NS1 inh inconclusive | NS1 inh valid inactive
Cc1cc(N2C(=O)c3ccc(C(=O)Nc4ccccc4O)cc3C2=O)no1	Pf growth 48h inconclusive
CCCCn1c(=O)cc(O)c2ccccc21	NS1 inh 10µM | NS1 inh valid inactive
O=C(Nc1ccc(S(=O)(=O)Nc2nccs2)cc1)c1cc(-c2ccccc2)nc2ccccc12	Pf growth 96h inconclusive, NS1 inh 11.2µM | NS1 inh valid inactive
CC(=O)CSc1nnc(-c2ccncc2)n1C	SARS PLpro yeast-1 inconclusive (no result: Pf growth 48h) | SARS PLpro yeast-2 inactive
CCOc1ccc(OCC)c(NC(=O)C2CCN(S(=O)(=O)c3ccc4c(c3)CC(C)N4C(C)=O)CC2)c1 (configuration not stated)	Pf growth 48h inconclusive
Cc1ccc(C(=O)O)cc1NC(=S)NC(=O)C(c1ccccc1)c1ccccc1	Pf growth 96h inconclusive, NS1 inh inconclusive | NS1 inh valid inactive
COCCNC(=O)c1ccc(CS(=O)(=O)c2ccc(C)cc2)o1	SARS PLpro yeast-1 inconclusive (no result: Pf growth 48h) | SARS PLpro yeast-2 inactive
CCOC(=O)N1CCN(S(=O)(=O)c2ccc(C(=O)NNc3nc4ccc(Cl)cc4s3)cc2)CC1	Pf growth 96h inconclusive, NS1 inh 7.94µM, SARS PLpro yeast-1 10µM | NS1 inh valid inactive | SARS PLpro yeast-2 active
O=C(Nn1c(SCc2cccc([N+](=O)[O-])c2)nc2ccccc2c1=O)c1ccccc1	NS1 inh 14.1µM | NS1 inh valid inactive
CCC1CCCCN1CCCNC(=O)CN1C(=O)CSc2ccc(S(=O)(=O)N3CCC(C)CC3)cc21 (configuration not stated)	NS1 inh 1.78µM | NS1 inh valid inactive
CN(C)S(=O)(=O)c1ccc(C(=O)NCc2ccc3[nH]c4c(c3c2)CCCC4)cc1	Pf growth 96h inconclusive, NS1 inh 15.8µM, SARS PLpro yeast-1 3.55µM | NS1 inh valid inactive | SARS PLpro yeast-2 active
Cc1cccc2sc(NNC(=O)c3ccc(S(=O)(=O)N4CCc5ccccc5C4)cc3)nc12	Pf growth 48h inconclusive, Pf growth 96h 5.22µM, NS1 inh 12.6µM, SARS PLpro yeast-1 10µM | NS1 inh valid inconclusive | SARS PLpro yeast-2 active
Cc1ccc(C)c(/C=N/NC(=S)NCCc2ccccc2)c1	none (no result: Pf growth 48h, SARS PLpro yeast-1) | SARS PLpro yeast-2 inconclusive
O=C(Cn1c(NCCO)nc2ccccc21)NCCc1ccc(F)cc1	Pf growth 48h inconclusive, NS1 inh 1µM, SARS PLpro yeast-1 inconclusive | NS1 inh valid inactive | SARS PLpro yeast-2 inactive
COc1cc(CC(=O)OCC(=O)N2CCCCC2C)cc(OC)c1OC (configuration not stated)	none
COc1ccc(/C=C2/C(=O)N(c3c(F)c(F)c(F)c(F)c3F)N=C2C)cc1	Pf growth 96h inconclusive, NS1 inh 11.2µM | NS1 inh valid inactive
CC(C)(C)C1CCc2onc(C(=O)Nc3ccc(F)cc3F)c2C1 (configuration not stated)	NS1 inh inconclusive | NS1 inh valid inconclusive
COc1ccccc1NC(=O)NCC1(N(C)C)CCCCC1	NS1 inh inconclusive | NS1 inh valid inactive
CCO[C@@H]1OC(C(=O)N2CCN(Cc3ccc4c(c3)OCO4)CC2)=C[C@H](C)[C@H]1CCCO	Pf growth 48h inconclusive, Pf growth 96h inconclusive
Cc1ccc(C)c2[nH]c(=O)c(C(c3nnnn3Cc3ccccc3)N3CCc4ccccc4C3)cc12 (configuration not stated)	Pf growth 48h 10.4µM, NS1 inh 10µM (no result: Pf growth 96h) | NS1 inh valid inactive
CCN1CCN(c2nc(NCCO)c3ccccc3n2)CC1	Pf growth 96h inconclusive
CCOC(=O)c1c(N/N=C/c2cccnc2)n[nH]c1C	none
CC1(C)C(=O)C2(C(=O)NCc3ccccc3)CCC1C2 (configuration not stated)	NS1 inh 20µM (no result: Pf growth 96h) | NS1 inh valid inactive
CCC/C(=N/NC(=O)c1ccc2c(c1)OCO2)c1cccs1	Pf growth 96h inconclusive, NS1 inh inconclusive | NS1 inh valid inactive
CCOC(=O)[C@H]1[C@H]2COc3ccc(OC)cc3[C@@H]2N2C(=O)c3cc(F)c(F)cc3NC(=O)[C@@]12C	Pf growth 48h inconclusive, Pf growth 96h inconclusive (no result: NS1 inh)
COc1ccc(COc2cc(-c3cccc(OC)c3)nc3ccc(NC(=O)c4ccc(N(C)C)cc4)cc23)cc1	Pf growth 48h 2.33µM, Pf growth 96h 2.94µM, NS1 inh 10µM | NS1 inh valid inconclusive
N#CC1=C(N)Oc2c(ccc3cccnc23)C1c1cccnc1 (configuration not stated)	Pf growth 48h inconclusive, SARS PLpro yeast-1 inconclusive (no result: Pf growth 96h) | SARS PLpro yeast-2 inactive
CCOC(=O)N1CCN(S(=O)(=O)c2ccc(C(=O)NNc3nc4c(C)cccc4s3)cc2)CC1	Pf growth 48h inconclusive, Pf growth 96h inconclusive, NS1 inh 10µM, SARS PLpro yeast-1 7.94µM | NS1 inh valid inconclusive | SARS PLpro yeast-2 active
O=C(COc1ccc(Cl)cc1Cl)NC(=S)N1CCCc2ccccc21	NS1 inh 10µM (no result: Pf growth 48h) | NS1 inh valid inconclusive
COc1cccc(C2=NOC(C(=O)Nc3cccc(C(C)=O)c3)C2)c1 (configuration not stated)	NS1 inh 2.82µM | NS1 inh valid inactive
O=C(O)CC(c1cccc2ccccc12)N1Cc2ccccc2C1=O (configuration not stated)	Pf growth 48h inconclusive, Pf growth 96h inconclusive, NS1 inh inconclusive | NS1 inh valid inactive
COC(=O)CCNCCSc1nnc(-c2ccco2)n1Cc1ccccc1	none
CCC(C)NCC(=O)Nc1ccc(-c2nc3cc(NC(=O)CNC(C)CC)ccc3o2)cc1 (configuration not stated)	Pf growth 48h inconclusive
CCCCNC(=S)NCc1ccc2[nH]c(C)cc2c1	NS1 inh 1.41µM | NS1 inh valid inactive
CN(C)C(=O)Oc1ccc2oc(=O)cc(-c3cc4ccccc4o3)c2c1	NS1 inh inconclusive | NS1 inh valid inactive
CC1(C)Cc2c(C#N)c(N3CCN(C(=O)c4ccccc4)CC3)nc(-c3ccco3)c2CS1	Pf growth 48h inconclusive, Pf growth 96h inconclusive, NS1 inh 8.91µM | NS1 inh valid inactive
CCn1nc(C)c(/C=C/C(=O)Nc2ccc(C)cc2C)c1C	Pf growth 48h inconclusive, Pf growth 96h inconclusive, SARS PLpro yeast-1 inconclusive | SARS PLpro yeast-2 inactive
Cc1cc(NC(=O)/C=C/c2cccc(Cl)c2)n(-c2nc3ccccc3[nH]2)n1	Pf growth 48h inconclusive, Pf growth 96h inconclusive, NS1 inh 1.78µM | NS1 inh valid inactive
CCc1nccn1CCC(=O)N1CCCC(Nc2ccc(C(C)C)cc2)C1 (configuration not stated)	none (no result: SARS PLpro yeast-1) | SARS PLpro yeast-2 inactive
O=C(N/N=C\c1c(O)ccc2ccccc12)c1ccc(Cn2cccn2)o1	Pf growth 48h inconclusive, Pf growth 96h inconclusive, NS1 inh inconclusive, SARS PLpro yeast-1 inconclusive | NS1 inh valid inactive | SARS PLpro yeast-2 inactive

Source: PubChem (National Center for Advancing Translational Sciences (NCATS))
